Data on seven compounds can be found in PubChem BioAssay (NCATS).

A short description of assay [1]: Cytometric Cell-Based qHTS for Inhibitors of the mTORC1 Signaling Pathway in MEF (Tsc2-/-, p53-/-) Cells (AID 2660).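 Note: percent of cells above a phospho-rpS6 to PI ratio cutoff in each well; series mostly up to about 38 µM.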 The gist of the method: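 Tsc2-/-, p53-/- MEFs (empty vector) exposed to compound 24 h at 37 C, fixed, stained with Alexa-488 anti-phospho-rpS6 Ser235/236 and propidium iodide. Acumen laser scanning; phospho-S6/PI ratio thresholded against 7.5 nM rapamycin, reported as % positive cells.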
(In general: Quantitative high-throughput screening tests each substance at several concentrations.)

Assay [2] can be described thus: High Content Imaging Cell-Based qHTS for Inhibitors of the mTORC1 Signaling Pathway in MEF (Tsc2-/-, p53-/-) Cells (AID 2666).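 Note: percent of cells scored positive for phospho-rpS6 Ser235/236 immunostaining by imaging.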 A digest of the protocol:
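Phospho-rpS6 (Ser235/236) immunofluorescence, normalized and scored as % positive cells using rapamycin and DMSO controls, was read in empty-vector Tsc2-/-, p53-/- MEFs after 24 h compound exposure at 37 C; propidium iodide counted cells.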

A short description of assay [3]: High Content Imaging Cell-Based qHTS for Inhibitors of the mTORC1 Signaling Pathway in MEF Cells (AID 2667). Note: potency is the fitted concentration of half-maximal effect. The gist of the method: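 WT MEFs (Tsc2-/-, p53-/- re-expressing Tsc2), in DMEM + 10% FBS, were treated with compound for 24 h at 37 C. Cells were then fixed and stained for phospho-rpS6 Ser235/236 with propidium iodide as cell count. Values are % positive cells, with thresholds set against rapamycin-treated cells.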

The target of assay [4] is Ubiquitin carboxyl-terminal hydrolase 2 (Homo sapiens) (UniProt O75604). The assay can be described thus: qHTS Validation Assay for Inhibitors of Ubiquitin-specific Protease USP2a Using CHOP2 as the Reporter (AID 463106). A digest of the protocol: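 USP2 core (10 nM final) was preincubated with compound 30 min at RT in pH 8.0 Tris/CaCl2/beta-ME/CHAPS buffer. Ub-CHOP2 and reporter substrate (25 nM final each) were then added, with fluorescence (Ex 485/Em 531) read after 60 min. Data were normalized to NEM full inhibition and fitted to concentration-response curves.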

Assay [5] addresses DNA polymerase III PolC-type (Bacillus subtilis (strain 168)) (UniProt P13267). The assay can be described thus: qHTS Validation Assay for the Inhibitors of DNA Replication in Gram-Positive Bacteria (AID 485295).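 Note: reconstituted holoenzyme with PolC plus beta clamp SSB and primase; PicoGreen fluorescence of double-stranded DNA made on primed circular M13 template; series mostly up to about 57 µM.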 A digest of the protocol: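 Primed replication of single-stranded M13Gori by a four-protein B. subtilis holoenzyme is measured at room temperature. Double-stranded product is quantified by PicoGreen fluorescence after an EDTA stop; inhibition is scaled between DMSO and EDTA controls.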

Assay [6] addresses Tumor susceptibility gene 101 protein (Homo sapiens) (UniProt Q99816). The assay can be described thus: qHTS Validation Assay for Iinhibitors of HIV-1 Budding by Blocking the Interaction of PTAP/TSG101 (AID 485342; calls by dose curve). A digest of the protocol: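 Fluorescence anisotropy measured PTAP-Tsg101 interaction. Final concentrations were 10 uM protein domain and 50 nM labeled peptide, equilibrated 20 min at room temperature.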

Assay [7] can be described thus: qHTS Validation Assay to Find Inhibitors of Chronic Active B-Cell Receptor Signaling (AID 485345; active = well fitted curve in the direction sought with a large enough effect in the main read-out, with a control signal flat, not every such curve was filed as active). A digest of the protocol: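 TMD8 ABC-DLBCL cells stably carrying doxycycline-inducible IkappaBalpha–green luciferase fusion plus unfused red luciferase; compounds 46 uM to 3 nM, 4 h at 37C with doxycycline. Corrected green/red luminescence ratio normalized to 10 uM MG-132 and basal cell wells; curves fitted.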

The target of assay [8] is Beta-2 adrenergic receptor (Homo sapiens) (UniProt P07550). The assay can be described thus: qHTS validation assay of beta-arrestin-biased ligands of beta2-adrenergic receptor (AID 485366). A digest of the protocol:
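Tango cells expressing recombinant beta2-AR and beta-arrestin with tTA-driven luciferase, in DMEM with 1% FBS. Compounds were titrated up to 46 microM for 18 hr at 37 degrees C. Luminescence was read 15 min after substrate; curves were fitted and class-assigned.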

Assay [9] has as its target ATP-dependent 6-phosphofructokinase (Trypanosoma brucei brucei) (UniProt O15648). The assay can be described thus: qHTS Validation Assay to Find Inhibitors of T. brucei phosphofructokinase (AID 485368). Note: potency is the fitted concentration of half-maximal effect. The gist of the method: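 Activity was read as ADP production by luminescence (ADP-Glo) after 45 min at room temperature. The enzyme was 1.25nM PFK in 0.1M TEA pH 8.0 with 0.5 mM F6P, 0.1mM ATP and 5 mM MgCl2. Compounds were titrated up to 57 uM and % activity normalized to no-enzyme and full-enzyme controls.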

The nature of assay [10]: Quantitative high throughput screen for delayed death inhibitors of the malarial parasite plastid, 96 hour incubation (AID 488745).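 Note: luciferase-expressing P. falciparum in erythrocytes at 2% hematocrit and 0.1% parasitemia; series mostly up to about 29 µM; nearly all actives have a fitted effect of over 70% in size.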 The gist of the method: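 Infected erythrocytes were added to compound in Albumax-supplemented RPMI 1640 at 0.1% parasitemia and 2% hematocrit (final), incubated 96 h at 37 C under 5% CO2, then luciferase reagent was added and luminescence measured.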

The target in assay [11] is Thioredoxin reductase 1, cytoplasmic (Rattus norvegicus) (UniProt O89049). The assay can be described thus: qHTS Assay for Substrates of Mammalian Selenoprotein Thioredoxin Reductase 1 (TrxR1) (AID 488772).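 Note: NADPH fluorescence in the first read after selenite addition and not the 8 min delta; series mostly up to about 57 µM; a drop in NADPH fluorescence below the no-compound background marks a TrxR1 substrate.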 The gist of the method: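 Quantitative HTS in Tris-HCl buffer at pH 7.5 with EDTA and Tween-20, using rat TrxR1, 400 uM NADPH and 400 uM selenite (final). A fall in initial NADPH fluorescence relative to background marked substrate behaviour.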

Assay [12] has the same target. The assay can be described thus: qHTS Assay for Inhibitors of Mammalian Selenoprotein Thioredoxin Reductase 1 (TrxR1) (AID 488773).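 Note: drop in NADPH fluorescence over an 8 min run after selenite addition; series mostly up to about 57 µM; nearly all actives have a fitted effect of over 40% in size.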 The conditions noted are these: Potency: inhibition. The gist of the method:
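Steps: enzyme (90 nM) plus NADPH (400 uM final), 5 min at ~22 deg C; compound added, 15 min; selenite (400 uM final) added; fluorescence followed for 8 min. Concentration-response curves derived from the normalized delta values.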

In assay [13] the target is Flap endonuclease 1 (Homo sapiens) (UniProt P39748). The assay can be described thus: qHTS Validation Assay for the Inhibitors of Human Flap endonuclease 1 (FEN1) (AID 488816). Note: potency is the fitted concentration of half-maximal effect. The gist of the method:
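Human FEN1 (10 nM) preincubated 15 min at room temperature with compounds, then flap DNA substrate added at 50 nM final. Fluorescence read at 0 and 15 min; concentration-response fitted with four-parameter Hill equation.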

For assay [14], the target named is M-phase phosphoprotein 8 (Homo sapiens) (UniProt Q99549). The assay can be described thus: qHTS Validation Assay for Inhibitors for MPP8 Chromodomain Interactions with Methylated Histone Tails (AID 488949).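 Note: AlphaScreen signal from MPP8 chromodomain bound to biotinylated H3K9me3 peptide; top concentration of the series differs between compounds; nearly all actives have a fitted effect of over 55% in size.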 The gist of the method:
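Disruption of the preformed MPP8–trimethyl-H3K9 peptide complex (both 50 nM, 30 min, RT) is measured after 30 min compound exposure, using AlphaScreen proximity beads; aurintricarboxylic acid titration serves as plate control.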

Assay [15] has as its target Chromobox protein homolog 1 (Homo sapiens) (UniProt P83916). The assay can be described thus: qHTS Validation Assay for Inhibitors of HP1-beta Chromodomain Interactions with Methylated Histone Tails (AID 488953). Note: nearly all actives have a fitted effect of over 50% in size. Note: potency is the fitted concentration of half-maximal effect. The gist of the method: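 50 nM HP1-beta + 50 nM biotin-H3(1-18)K9me3, PBS pH 7.4, 0.01% Tween-20, 30 min RT; compound added, 30 min RT; AlphaScreen beads 10 ug/mL final, 30 min dark; luminescence read.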

Assay [16] in a line: Cytometry Cell-Based qHTS for Inhibitors of the mTORC1 Signaling Pathway in MEF cells (AID 2668). Note: potency is the fitted concentration of half-maximal effect. The gist of the method: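 Pathway inhibition in WT Tsc2-rescued Tsc2-/-, p53-/- MEFs is measured as the Alexa-488 phospho-rpS6 to propidium iodide intensity ratio after 24 hrs of compound at 37 degree Celsius. PI-stained cell number gives viability.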
Assay [17] is described as follows: Quantitative high throughput screen for delayed death inhibitors of the malarial parasite plastid, 48 hour incubation (AID 488752). Note: nearly all actives have a fitted effect of over 65% in size. The gist of the method:
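Readout is firefly luciferase luminescence from a reporter integrated into the parasite genome, with lower signal taken as inhibited growth. Infected red cells (0.1% parasitemia, 2% hematocrit final) are cultured with compound for one 48 h cycle at 37 C.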

The nature of assay [18]: Validation screen for small molecules that induce DNA re-replication in MCF 10A normal breast cells (AID 463097). Note: potency is the fitted concentration of half-maximal effect; nearly all actives have a fitted effect of over 60% in size. A digest of the protocol: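 DNA re-replication was detected as a rise in nuclei with elevated Hoechst fluorescence after a 48 hr compound exposure of MCF 10A cells at 37 C.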

Records with an inconclusive call do not appear. Active and inactive are the calls of the source. Unless noted, calls come from the whole dose curve; as a rule, active = well fitted curve in the direction sought with a large enough effect; inconclusive = small, poorly fitted or top-dose-only effect, or another doubt; inactive = no such curve, though single readings can be large; an effect the other way counts as inactive or inconclusive.

Chain of Chromobox protein homolog 1 (Homo sapiens) (P83916 whole entry, looked up): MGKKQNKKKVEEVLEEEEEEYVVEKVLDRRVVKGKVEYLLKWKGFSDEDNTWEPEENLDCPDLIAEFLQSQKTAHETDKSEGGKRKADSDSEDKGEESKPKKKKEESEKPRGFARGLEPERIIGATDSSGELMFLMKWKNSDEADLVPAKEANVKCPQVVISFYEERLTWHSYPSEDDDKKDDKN
Chain of Ubiquitin carboxyl-terminal hydrolase 2 (Homo sapiens) (O75604 whole entry, looked up): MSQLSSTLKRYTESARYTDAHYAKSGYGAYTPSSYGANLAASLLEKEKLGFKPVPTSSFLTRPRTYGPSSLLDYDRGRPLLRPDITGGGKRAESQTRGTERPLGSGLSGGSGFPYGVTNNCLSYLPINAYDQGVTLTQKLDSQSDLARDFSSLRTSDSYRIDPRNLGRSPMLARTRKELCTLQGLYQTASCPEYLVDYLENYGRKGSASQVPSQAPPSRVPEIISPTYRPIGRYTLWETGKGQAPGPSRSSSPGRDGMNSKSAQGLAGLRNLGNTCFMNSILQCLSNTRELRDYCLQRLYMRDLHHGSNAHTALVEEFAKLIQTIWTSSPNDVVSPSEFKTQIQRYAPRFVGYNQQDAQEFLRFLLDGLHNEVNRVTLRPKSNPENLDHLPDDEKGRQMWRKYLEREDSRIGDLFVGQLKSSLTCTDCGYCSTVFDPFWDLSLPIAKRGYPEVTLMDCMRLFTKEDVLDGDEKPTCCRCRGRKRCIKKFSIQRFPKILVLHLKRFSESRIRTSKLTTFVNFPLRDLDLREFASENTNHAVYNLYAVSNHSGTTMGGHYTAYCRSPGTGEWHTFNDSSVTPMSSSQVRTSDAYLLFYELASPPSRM
Chain of Beta-2 adrenergic receptor (Homo sapiens) (P07550 whole entry, looked up): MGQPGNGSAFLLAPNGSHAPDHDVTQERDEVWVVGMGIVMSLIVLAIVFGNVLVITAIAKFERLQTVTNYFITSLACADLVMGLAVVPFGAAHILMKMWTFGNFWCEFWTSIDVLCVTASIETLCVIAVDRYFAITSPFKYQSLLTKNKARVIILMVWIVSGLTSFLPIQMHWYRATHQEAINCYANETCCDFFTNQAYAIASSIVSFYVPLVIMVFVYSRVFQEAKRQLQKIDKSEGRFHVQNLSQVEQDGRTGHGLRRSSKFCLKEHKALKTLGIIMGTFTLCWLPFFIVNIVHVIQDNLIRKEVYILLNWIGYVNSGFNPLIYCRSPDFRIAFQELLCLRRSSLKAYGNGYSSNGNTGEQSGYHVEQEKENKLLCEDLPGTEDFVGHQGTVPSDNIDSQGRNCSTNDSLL
Chain of Tumor susceptibility gene 101 protein (Homo sapiens) (Q99816 whole entry, looked up, the tested form may be a part): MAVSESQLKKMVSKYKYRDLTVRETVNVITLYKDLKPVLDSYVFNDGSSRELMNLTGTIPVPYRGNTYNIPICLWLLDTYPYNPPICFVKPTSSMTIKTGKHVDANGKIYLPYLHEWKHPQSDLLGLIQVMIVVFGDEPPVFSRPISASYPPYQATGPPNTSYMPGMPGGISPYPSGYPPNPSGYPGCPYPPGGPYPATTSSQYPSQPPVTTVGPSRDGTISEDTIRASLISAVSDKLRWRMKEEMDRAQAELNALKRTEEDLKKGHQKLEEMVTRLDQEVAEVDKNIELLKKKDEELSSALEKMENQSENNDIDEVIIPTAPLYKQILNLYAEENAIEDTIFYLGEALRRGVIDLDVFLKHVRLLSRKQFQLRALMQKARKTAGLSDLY
Chain of Flap endonuclease 1 (Homo sapiens) (P39748 whole entry, looked up): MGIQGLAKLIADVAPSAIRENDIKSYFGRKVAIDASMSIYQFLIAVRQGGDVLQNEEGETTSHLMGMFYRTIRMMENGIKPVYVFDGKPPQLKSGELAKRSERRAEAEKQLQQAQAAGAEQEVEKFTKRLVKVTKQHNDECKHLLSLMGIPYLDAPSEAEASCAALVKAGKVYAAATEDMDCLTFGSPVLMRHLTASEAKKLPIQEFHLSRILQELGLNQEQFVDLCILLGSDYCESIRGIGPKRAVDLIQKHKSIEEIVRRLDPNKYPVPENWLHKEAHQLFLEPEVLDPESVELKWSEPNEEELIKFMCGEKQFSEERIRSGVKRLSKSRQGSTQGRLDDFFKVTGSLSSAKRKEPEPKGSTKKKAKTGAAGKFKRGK
Chain of DNA polymerase III PolC-type (Bacillus subtilis (strain 168)) (P13267 whole entry, looked up): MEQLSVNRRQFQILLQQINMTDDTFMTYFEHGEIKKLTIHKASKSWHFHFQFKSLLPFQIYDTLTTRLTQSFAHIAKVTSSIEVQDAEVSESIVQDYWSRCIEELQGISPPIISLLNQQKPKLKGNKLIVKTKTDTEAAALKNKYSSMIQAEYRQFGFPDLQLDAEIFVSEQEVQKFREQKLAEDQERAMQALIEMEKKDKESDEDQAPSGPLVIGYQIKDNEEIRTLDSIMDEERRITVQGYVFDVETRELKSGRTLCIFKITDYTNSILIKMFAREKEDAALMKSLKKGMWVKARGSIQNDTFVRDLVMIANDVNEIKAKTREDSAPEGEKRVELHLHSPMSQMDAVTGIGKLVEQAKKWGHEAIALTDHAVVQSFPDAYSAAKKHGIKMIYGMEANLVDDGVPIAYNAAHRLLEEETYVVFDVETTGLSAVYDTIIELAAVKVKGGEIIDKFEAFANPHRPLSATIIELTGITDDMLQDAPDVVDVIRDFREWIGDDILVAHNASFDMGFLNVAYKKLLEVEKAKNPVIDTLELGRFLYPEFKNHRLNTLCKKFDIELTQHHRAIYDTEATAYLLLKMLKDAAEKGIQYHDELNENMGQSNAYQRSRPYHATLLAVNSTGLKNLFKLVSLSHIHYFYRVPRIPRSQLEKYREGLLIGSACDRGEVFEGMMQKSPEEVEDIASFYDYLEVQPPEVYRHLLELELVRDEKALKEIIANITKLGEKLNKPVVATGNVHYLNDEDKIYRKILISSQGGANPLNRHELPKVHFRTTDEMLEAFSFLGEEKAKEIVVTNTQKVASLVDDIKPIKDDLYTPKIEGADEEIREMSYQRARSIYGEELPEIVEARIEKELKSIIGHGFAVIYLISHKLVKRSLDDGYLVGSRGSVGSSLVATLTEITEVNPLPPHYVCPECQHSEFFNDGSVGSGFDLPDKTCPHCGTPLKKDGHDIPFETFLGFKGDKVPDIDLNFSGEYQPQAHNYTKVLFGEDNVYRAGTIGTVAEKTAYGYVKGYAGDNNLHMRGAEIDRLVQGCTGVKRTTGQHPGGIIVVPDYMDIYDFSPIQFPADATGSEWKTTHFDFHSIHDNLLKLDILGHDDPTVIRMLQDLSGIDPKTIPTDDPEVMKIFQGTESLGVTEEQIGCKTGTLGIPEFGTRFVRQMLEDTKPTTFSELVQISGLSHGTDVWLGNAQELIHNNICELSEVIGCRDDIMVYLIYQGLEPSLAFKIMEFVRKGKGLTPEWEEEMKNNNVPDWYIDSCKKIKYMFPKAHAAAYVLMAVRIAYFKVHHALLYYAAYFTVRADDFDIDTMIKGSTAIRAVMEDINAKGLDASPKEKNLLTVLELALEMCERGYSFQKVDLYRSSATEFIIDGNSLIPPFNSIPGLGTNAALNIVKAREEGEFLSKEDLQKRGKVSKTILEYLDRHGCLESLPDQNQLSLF
Chain of Thioredoxin reductase 1, cytoplasmic (Rattus norvegicus) (O89049 whole entry, looked up): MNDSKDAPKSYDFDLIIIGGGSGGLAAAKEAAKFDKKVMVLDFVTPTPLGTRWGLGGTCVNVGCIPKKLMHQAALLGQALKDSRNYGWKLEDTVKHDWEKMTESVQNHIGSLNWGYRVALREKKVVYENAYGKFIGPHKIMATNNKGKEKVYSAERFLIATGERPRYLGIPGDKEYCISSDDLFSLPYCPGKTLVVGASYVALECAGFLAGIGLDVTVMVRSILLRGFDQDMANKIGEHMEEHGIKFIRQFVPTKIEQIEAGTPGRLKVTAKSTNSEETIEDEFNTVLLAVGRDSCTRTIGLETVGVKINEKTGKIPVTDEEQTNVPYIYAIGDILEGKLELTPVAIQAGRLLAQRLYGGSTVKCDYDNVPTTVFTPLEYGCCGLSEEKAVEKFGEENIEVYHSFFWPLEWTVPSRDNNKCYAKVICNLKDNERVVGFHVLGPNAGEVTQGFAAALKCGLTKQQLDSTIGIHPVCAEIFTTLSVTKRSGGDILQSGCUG
Chain of M-phase phosphoprotein 8 (Homo sapiens) (Q99549 whole entry, looked up): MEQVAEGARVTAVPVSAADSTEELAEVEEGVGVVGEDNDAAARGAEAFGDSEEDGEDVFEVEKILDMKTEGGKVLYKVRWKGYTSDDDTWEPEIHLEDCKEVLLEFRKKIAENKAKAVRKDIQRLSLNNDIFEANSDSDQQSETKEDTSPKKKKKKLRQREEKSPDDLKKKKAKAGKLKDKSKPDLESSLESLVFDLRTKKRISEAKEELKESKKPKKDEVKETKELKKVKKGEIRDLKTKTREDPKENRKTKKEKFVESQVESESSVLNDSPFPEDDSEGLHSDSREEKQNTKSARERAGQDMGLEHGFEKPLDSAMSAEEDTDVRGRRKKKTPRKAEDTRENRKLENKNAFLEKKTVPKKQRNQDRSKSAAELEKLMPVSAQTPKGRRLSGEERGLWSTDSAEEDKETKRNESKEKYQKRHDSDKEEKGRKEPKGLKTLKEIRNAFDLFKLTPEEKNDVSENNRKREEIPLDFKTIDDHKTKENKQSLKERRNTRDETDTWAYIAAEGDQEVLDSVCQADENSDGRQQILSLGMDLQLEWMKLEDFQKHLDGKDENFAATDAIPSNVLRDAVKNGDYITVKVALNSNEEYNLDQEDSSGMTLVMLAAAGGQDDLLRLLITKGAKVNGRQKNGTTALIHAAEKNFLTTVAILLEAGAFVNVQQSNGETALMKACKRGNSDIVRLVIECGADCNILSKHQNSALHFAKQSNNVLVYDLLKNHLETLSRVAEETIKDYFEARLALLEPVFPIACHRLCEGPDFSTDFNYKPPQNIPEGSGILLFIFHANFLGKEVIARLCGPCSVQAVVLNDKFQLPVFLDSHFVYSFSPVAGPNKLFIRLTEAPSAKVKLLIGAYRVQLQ

`C[C@@H](CN1CCC(Cc2ccccc2)CC1)[C@@H](O)c1ccc(O)cc1`: the compound was called inactive in assay [1], in [6], in assay [7] and in [8]. Further, the Potency entry in assay [2], in assay [3], in assay [4], in assay [5], in [9] and in assay [10] was “inactive” in each case. In addition, the Potency entry in assay [11], in [12], in assay [13], in assay [14] and in assay [15] was “inactive” each time.
For the compound `CCCCCCCCCCCCCCCC(=O)NCC(COP(=O)([O-])OCC[N+](C)(C)C)OCC` (stereo not drawn), the outcome in assay [1], in assay [7] and in assay [8] was inactive. Moreover, the Potency result in assay [2], in [3], in assay [16], in assay [4], in [5] and in [10] was “inactive” each time. Besides, the Potency entry in [17], in assay [11], in assay [13], in [14] and in [15] was “inactive” throughout.
Consider `CC(C)ON([C@@H](C(=O)NO)C(C)C)S(=O)(=O)c1ccc(-c2ccccc2)cc1`, for which the outcome in assay [1], in [7] and in assay [8] was inactive. In addition, the Potency entry in [2], in [4], in assay [5], in assay [9], in [11] and in [12] was “inactive” each time. Also, the Potency result in assay [13] and in [14] was “inactive” each time. Besides, in assay [3], the Potency was 5.85 µM (active).
On to `O=C1NC(=O)/C(=C/c2ccc(-c3ccc(F)cc3O)o2)S1`, for which the compound was classed as inactive in assay [1] and in assay [8]. Moreover, the Potency entry in assay [2], in [3], in assay [16], in assay [4], in assay [5] and in assay [11] was “inactive” each time. For the same compound, the Potency is 26.7 µM (active) in assay [13] and 39.8 µM (active) in [15].
On to `O=C(c1ccc(Cl)cc1)N1CCN(c2ccc([N+](=O)[O-])c3ncccc23)CC1`, for which the call in assay [1], in assay [6], in [7] and in assay [8] was inactive. In addition, the Potency result in assay [2], in [3], in assay [4], in [5], in assay [11] and in [12] was “inactive” throughout. Further, the Potency entry in [13] and in assay [15] was “inactive” each time.
On to `N#C/C(=C\c1ccc(O)c(O)c1)C(=O)NCc1ccccc1`, for which the outcome in assay [1], in [6] and in assay [8] was inactive. In addition, the Potency entry in [2], in assay [3], in assay [4], in assay [5], in assay [10] and in assay [11] was “inactive” each time. In addition, the Potency result in [13] was “inactive”. Also, the Potency was 8.91 µM (active) in assay [18], 13.5 µM (active) in assay [9] and 10 µM (active) in assay [15].
Consider `COc1ccccc1N1CCN(CCCCNS(=O)(=O)c2cccc3c(N(C)C)cccc23)CC1`, for which the call in [1], in [6] and in assay [8] was inactive. The Potency entry in [2], in [4], in assay [5], in assay [10], in [17] and in assay [11] was “inactive” throughout. For the same compound, the Potency entry in [13] and in assay [14] was “inactive” each time. In addition, the Potency in assay [16] is 16.5 µM (active).
